FEN1 inh – qHTS Assay for the Inhibitors of Human Flap endonuclease 1 (FEN1); Recombinant FEN1 flap cleavage, fluorescence, 15 min; Potency, µM (highest dose often 114 µM), usual class: inhibitors; hit rate 0.35% among 390,000; AID 588795, 2011; further: nearly all actives have a fitted effect of over 65% in size
Target sequence (P39748 whole entry, looked up): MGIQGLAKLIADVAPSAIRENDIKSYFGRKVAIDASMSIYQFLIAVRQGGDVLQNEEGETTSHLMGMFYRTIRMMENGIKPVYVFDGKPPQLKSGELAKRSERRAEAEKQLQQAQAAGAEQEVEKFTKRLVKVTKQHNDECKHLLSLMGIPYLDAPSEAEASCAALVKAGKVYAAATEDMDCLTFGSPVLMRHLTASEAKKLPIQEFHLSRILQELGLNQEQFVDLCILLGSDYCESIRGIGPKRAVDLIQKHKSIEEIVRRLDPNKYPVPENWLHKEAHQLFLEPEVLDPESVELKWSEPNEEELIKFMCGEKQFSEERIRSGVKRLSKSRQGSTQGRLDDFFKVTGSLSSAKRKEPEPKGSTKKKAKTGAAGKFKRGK
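Nuclease activity of 10 nM FEN1 was measured after 15 min of room-temperature exposure to titrated compounds, by adding 50 nM flap substrate and reading plates at 0 and 15 min.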
PLK1 PBD inh – qHTS for Inhibitors of PLK1-PDB (polo-like kinase 1 - polo-box domain): Primary Screen; Serine/threonine-protein kinase PLK1 (Homo sapiens), P53350; Plk1 PBD binding of FITC phosphopeptide, fluorescence polarization; Potency, µM, usual class: inhibitors; hit rate 2.8% among 360,000; further: series mostly up to about 57 µM; nearly all actives have a fitted effect of over 65% in size
TCR act – Activators of T cell receptors: qHTS campaign; primary human leukocytes, anti-CD3, IL-2 HTRF, 48 h; AID 504894, 2011; 330,000 tested, under 10 active; Potency, µM (doses to about 9.22 µM), usual class: activators
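1) Mix primary human leukocytes, a-CD3 beads and compound. 2) Incubate 48 hr. 3) Add HTRF IL-2 reagents (a-IL-2-K, a-IL-2-d2).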
PI5P4Ka inh – qHTS for Inhibitors of phosphatidylinositol 5-phosphate 4-kinase (PI5P4K); Phosphatidylinositol 5-phosphate 4-kinase type-2 alpha (Homo sapiens), P48426; PI5P4Kalpha enzyme, ADP-Glo luminescence, 60 min; active compounds read low; max response, %; hit rate 1.2% among 330,000; AID 652105, 2013; active means max response of -50% or lower; inconclusive means between -30% and -50%; inactive means -30% or higher; further: value at the top dose of about 77 µM
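ADP-Glo luminescence end-point after a 60 min room-temperature kinase reaction. PI5P4Kalpha and substrate in HEPES pH 7.4 buffer with EGTA, 0.1% CHAPS and 5% DMSO; ATP at 5 microM final.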
WRN inhibitor – qHTS for Inhibitors of WRN Helicase; WRN helicase unwinding, fluorescent forked duplex, kinetic; Bifunctional 3'-5' exonuclease/ATP-dependent helicase WRN (Homo sapiens), Q14191; Potency, µM (series often up to 114 µM), most hits filed as inhibitors; hit rate 0.46% among 360,000; further: nearly all actives have a fitted effect of over 55% in size
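WRN at 20 nM final was preincubated with compound for 15 min at room temperature; reaction started with 100 nM forked duplex oligonucleotide carrying fluorophore and quencher plus 2 mM ATP (final). Unwinding followed kinetically by red fluorescence (ex 525/em 598 nm).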
VDR inh – Inhibitors of the vitamin D receptor (VDR): qHTS. Vitamin D3 receptor (Homo sapiens), P11473. VDR-SRC2-3 peptide fluorescence polarization, 2 h. Potency, µM, most hits filed as inhibitors. hit rate 0.93% among 400,000
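Two reagent solutions held at 4 deg C in the dark were dispensed, compounds pinned at 23 nl, and the mixture incubated 2 h at room temperature. Read-out: fluorescence polarization of VDR–SRC2-3 peptide binding.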
Numbers stand for hits; i = inactive; ? = inconclusive; nt = not tested or not shown; ! = repeats disagree; [ ] = dose if it differs, or a comment. Shown are actives, neighbours in structure and some others; about 3.7% of the full set was active somewhere. Unless noted, the call rests on the fitted dose curve; in most records, active means well fitted curve in the direction sought with a large enough effect; inconclusive means small, poorly fitted or top-dose-only effect, or another doubt; inactive means no such curve, though single readings can be large; an effect the other way counts as inactive or inconclusive.

SMILES	FEN1 inh	PLK1 PBD inh	TCR act	PI5P4Ka inh	WRN inhibitor	VDR inh
COc1ccc(N2CCN(C(=O)CCn3cnc4onc(-c5ccc(F)cc5)c4c3=O)CC2)cc1	i	nt	nt	nt	nt	i
CC(C)n1c(SCCCc2ccccc2)nc2c1c(=O)[nH]c(=O)n2C	i	9.47µM	i	i	i	?
CCn1c(SCC(=O)NCc2ccco2)nnc1-c1ccc(N(C)C)cc1	i	nt	nt	nt	nt	nt
C/C(=N\NC(=S)Nc1ccccc1C)c1ccc(O)cc1	i	10.6µM	i	i	i	?
N#C/C(=C\c1c(Cl)cccc1Cl)c1nc2ccccc2o1	i	0.42µM	i	i	i	i
NS(=O)(=O)c1ccc(CCNC(=O)CSc2ccsc2[N+](=O)[O-])cc1	i	i	i	-66.5	i[11.6 µM]	i
CCCc1cc(C(=O)Nc2sc(C)c(CC)c2C#N)no1	i	27µM	i	i	i	?
O=C1c2ccccc2C(=O)N1c1ncccn1	i	i	i	i	i	i
CC(C)C[C@H](NC(=O)[C@H](CO)NC(=O)CNC(=O)[C@H](CCCCN)NC(=O)[C@H](CCCN=C(N)N)NC(=O)[C@H](C)NC(=O)[C@H](Cc1ccccc1)NC(=O)[C@@H](N)CCCN=C(N)N)C(=O)N[C@@H](CCCN=C(N)N)C(=O)N[C@@H](CCC(N)=O)C(=O)N[C@@H](CCCCN)C(=O)N[C@@H](CC(N)=O)C(=O)N[C@H](C(=O)O)C(C)C	nt	nt	nt	nt	nt	i
C=CCN(C(=O)CCC(=O)Nc1cc(C)on1)C(C(=O)NC1CCCC1)c1ccc(CC)cc1 (centres undefined)	i	27µM	i	i	i	?
CCc1cc(=O)oc2cc(C)c(CN3CCCC(C)C3)c(O)c12 (centres undefined)	50µM	?	i	nt	35µM	i
CCOC(=O)c1ccc(CN(Cc2ccccc2C)S(=O)(=O)c2ccc(F)c(C)c2)cc1	i	nt	nt	nt	nt	i
CCOC(=O)C1=C(C)N(C)C(=O)NC1c1cccc2ccccc12 (centres undefined)	i	10.6µM	i	i	i	?
Clc1ccc(SCNc2ccccc2Cl)cc1	i	9.5µM	i	i	i	?
COc1cccc(CNc2ncnc3cc(Cl)ccc23)c1	i	i	i	i	i	i
O=C(NCc1ccc(F)cc1)C1CCN(S(=O)(=O)N2CCCC2)CC1	i	12µM	i	i	i	?
CCc1ccc(NC(=O)C(C)n2nnc3sc(-c4ccccc4)cc3c2=O)cc1 (centres undefined)	?	nt	nt	nt	nt	i
Brc1ccc(C2Nc3cccc4cccc(c34)N2)o1	28µM	i	i	nt	i	i
CC1=NN(c2ccc(C)c(C)c2)C(=O)C1C(c1cccc(O)c1)C1C(=O)N(c2ccc(C)c(C)c2)N=C1C (centres undefined)	?	8.4µM	i	i	?	?
COc1ccc(C(=O)OCC(=O)c2ccco2)cc1[N+](=O)[O-]	nt	i	nt	-58.8	i	nt
CC1(C)CC(N2CCCC2)=CC(=[N+]2CCCCCC2)C1	i	29.9µM	i	i	i	i
O=C(N/N=C/c1cccnc1)c1cccc(S(=O)(=O)Nc2cccc(Cl)c2)c1	i	i	i	i	i	i
CCOC(=O)c1cc([N+](=O)[O-])c([N+](=O)[O-])cc1NC(C)=O	i	8.4µM	i	i	i[11.6 µM]	?
Cc1ccc(C2=Nc3ccccc3N(C(=O)c3ccccc3)C(C)C2)cc1 (centres undefined)	i	29.9µM	i	i	i	i
COc1cc(C(=O)N(Cc2cccnc2)c2nc3cc(C)c(C)cc3s2)cc(OC)c1OC	i	nt	nt	nt	nt	i
Cc1ccc(S(=O)(=O)OCCc2ccccc2)cc1	nt	nt	nt	nt	nt	i
CC(=O)c1cccc(S(=O)(=O)N2CCN(c3nc(-c4cccs4)nc4ccccc34)CC2)c1	i	nt	nt	nt	nt	i
CC1CCN(S(=O)(=O)N2CCCC(C(=O)NCc3ccc(F)cc3)C2)CC1 (centres undefined)	i	27µM	i	i	?	79µM
Cc1ccc(S(=O)(=O)NCC(=O)OCN2C(=O)c3ccccc3C2=O)cc1	i	5.32µM	i	?	i	i

Screening data (PubChem)
